D1 PAM = potentiators of human D1 dopamine receptor | HEK293 TREx D1 cells, calcium flux, dopamine EC20 potentiation | potentiation, % at 10 µM | 360,000 compounds, 0.036% hits | AID 504651; in the data active means potentiation above about 30%; further: 0% is about no effect
D3 antag = antagonists of human D3 dopamine receptor | 360,000 compounds, 2.5% hits | max response, negative = inhibition, % | P35462 | D3R cells, DiscoveRx beta-arrestin luminescence, antagonist mode; stronger effect = lower value; in the data active means max response below about -50%; inconclusive means no clear call, values can overlap the other calls; further: on the % scale 0 is the no-effect control and ±100 the full control effect
Target sequence (P35462 whole entry, looked up): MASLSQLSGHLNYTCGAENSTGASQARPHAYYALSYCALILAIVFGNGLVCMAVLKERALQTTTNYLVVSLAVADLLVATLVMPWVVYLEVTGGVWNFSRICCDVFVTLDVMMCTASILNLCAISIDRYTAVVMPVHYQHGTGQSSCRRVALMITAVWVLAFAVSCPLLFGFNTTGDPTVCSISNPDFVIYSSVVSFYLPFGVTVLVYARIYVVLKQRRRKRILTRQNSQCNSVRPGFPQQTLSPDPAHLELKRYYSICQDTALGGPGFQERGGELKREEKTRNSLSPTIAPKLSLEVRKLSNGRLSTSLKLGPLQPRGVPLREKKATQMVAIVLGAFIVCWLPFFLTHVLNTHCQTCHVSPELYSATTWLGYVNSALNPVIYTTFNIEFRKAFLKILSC
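Cells plated overnight at 1500 cells/well, then exposed to library compounds with dopamine controls for 90 minutes at 37 degrees C. DiscoveRx reagent added for 30–60 minutes at room temperature; luminescence read, quantitative HTS format.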
D1 antag = blocks dopamine activation of the human D1 receptor; P21728; HEK293 TREx D1 cells, calcium flux, dopamine EC80; stronger effect = lower value; activity change, negative = inhibition, % at 10 µM; 360,000 compounds, 3.2% hits; AID 504652; in the data active means activity change below about -30%; further: on the % scale 0 is the no-effect control and ±100 the full control effect
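HEK293 T-REx cells expressing inducible, force-coupled D1 receptor; no-wash Ca dye, 30–90 min RT. Cmpd → 180 s read at 1 Hz → EC80 DA → 180 s read.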
D1 agonist = activates the human D1 dopamine receptor | 360,000 compounds, 1% hits | activation, % at 2 µM | P21728 | HEK293 T-REx D1 cells, calcium flux, agonist mode; in the data active means activation above about 30%; further: 0% is about no effect
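Inducible HEK293 T-REx D1 cells, force-coupled to calcium signalling, were plated at 4000 cells/well with tetracycline and held overnight at 30 C. After no-wash calcium dye loading, compound-evoked calcium rise over 180 s flagged agonists.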
DRD3 agonist = activates the human D3 dopamine receptor; max activation, %; AID 652048; 410,000 compounds, 0.58% hits; D3R DiscoveRx beta-arrestin cells, luminescence, 90 min; in the data active means max activation above about 30%; further: 0% is about no effect
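Cells at 1500/well, incubated overnight, then treated with pinned compounds (dopamine as control) for 90 min at 37 degrees C. DiscoveRx reagent added for 30 - 60 minutes at room temperature; luminescence read.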
Starred values were filed as active, the others as inactive; ! = not active in a repeat. In the library only some 6% were active in any assay of this set; here they are far more common.

Screening O=C(c1noc2c1CCCCC2)N1CCN(c2cccc(C(F)(F)F)c2)CC1 returned D1 PAM -3, D1 antag -3, D1 agonist 13 and DRD3 agonist 52*.
Screening CCc1nn2c(-c3ccco3)ccnc2c1-c1ccccc1 returned D1 PAM -5, D1 antag -17, D1 agonist 7 and DRD3 agonist 0.
`CCc1cccc(CC)c1NS(=O)(=O)c1ccc2c(c1)CCN2C(=O)C1CC1` gave D1 PAM -2, D1 antag 2, D1 agonist 1 and DRD3 agonist 3.
`CCOC(=O)C1CCN(C(=O)CCNS(=O)(=O)c2ccc(C)cc2)CC1` gave D1 PAM -4, D3 antag -14, D1 antag -21, D1 agonist 1 and DRD3 agonist 1.
COc1ccc(/C=N/c2oc(-c3ccccc3)cc2C#N)cc1OC was read as D1 PAM -4, D3 antag -52*, D1 antag 1, D1 agonist 12 and DRD3 agonist -4.
For COc1ccc(NC(=O)c2cc3c(=O)n(C)c4ccccc4c3s2)cc1Cl the results were D1 PAM 4, D1 antag -68*, D1 agonist 1 and DRD3 agonist -19.
For Cc1cc(OCC(O)CN2CCc3ccccc3C2)ccc1Cl (centres undefined) the results were D1 PAM -10, D3 antag -98*, D1 antag 11, D1 agonist 5 and DRD3 agonist -20.
CN1CCN(/N=C/c2ccc(Br)cc2)CC1 was read as D1 PAM -8, D3 antag -4, D1 antag -33*, D1 agonist 13 and DRD3 agonist -9.
O=C1CC(c2ccccc2)Sc2ccccc2N1Cc1ccc(F)cc1 (centres undefined) was read as D1 PAM -5, D1 antag 3, D1 agonist 1 and DRD3 agonist 2.
For COC(=O)c1ccc(NC(=O)CSc2ccc(-c3sc(-c4ccccc4)nc3C)nn2)cc1 the results were D1 PAM -6, D1 antag -46*, D1 agonist 0 and DRD3 agonist 10.
`Cc1ccc(CNC(=O)CCS(=O)(=O)c2cc3c4c(c2)CCN4C(=O)CC3)cc1` gave D1 PAM 4, D1 antag 5, D1 agonist 2 and DRD3 agonist 6.
Screening COc1ccccc1NC(=O)N1c2ccccc2Sc2ccccc21 returned D1 PAM -2, D1 antag -3, D1 agonist 4 and DRD3 agonist -10.
`Cc1cccc(NC(=O)Cn2nc(-c3ccccc3)c3cnc4ccccc4c32)c1` gave D1 PAM 0, D1 antag 1, D1 agonist 4 and DRD3 agonist 2.
`CCc1cc2c(=O)n(Cc3ccco3)c(SCC(=O)N(C)C3CCS(=O)(=O)C3)nc2s1` (centres undefined) gave D1 PAM -7, D3 antag 7, D1 antag -36*, D1 agonist 0 and DRD3 agonist 4.
`O=C1C=CC(=O)N1c1ccc(OC(F)F)cc1` gave D1 PAM -6, D3 antag -55*, D1 antag -8, D1 agonist 0 and DRD3 agonist -20.
For CC(=O)Nc1cccc(O)c1 the results were D1 PAM 4, D3 antag -1, D1 agonist 4 and DRD3 agonist 83*!.
Screening O=C(N/N=C\c1c(O)ccc2ccccc12)c1ccc(S(=O)(=O)N2CCCCC2)cc1 returned D1 PAM -9, D3 antag 50, D1 antag -8, D1 agonist 52* and DRD3 agonist 4.
CC1CCN(CCCNc2cc(NCCO)c([N+](=O)[O-])c3nonc23)CC1 was read as D1 PAM 6, D3 antag -20, D1 antag 2, D1 agonist 2 and DRD3 agonist -24.
For COc1cccc(NC(=O)/C(C#N)=C/c2ccc(-c3ccc(C)cc3)o2)c1 the results were D1 PAM 7, D1 antag -11, D1 agonist 110* and DRD3 agonist -8.
Screening O=c1c(-c2cccc3ccccc23)[n+]([O-])c2ccccc2n1O returned D1 PAM 3, D3 antag -53*, D1 antag -7, D1 agonist 3 and DRD3 agonist -2.
